Assay results reported in the supplement of paper PMC3334620.
In all, about 33,000 sequences were measured (“E-score (-0.5 to 0.5)”: median about -0.0034, highest 2% from about 0.25 on). The sample as a whole holds a higher share of the highest values than the screen did.

target: T1, Yap3 (UniProt P38749); assay: PBM E-score (8-mer binding enrichment) (E-score (-0.5 to 0.5)); higher = stronger / more preferred TF binding; conditions: protein concentration: 100 nM; construct: GST-full length
T1 sequence: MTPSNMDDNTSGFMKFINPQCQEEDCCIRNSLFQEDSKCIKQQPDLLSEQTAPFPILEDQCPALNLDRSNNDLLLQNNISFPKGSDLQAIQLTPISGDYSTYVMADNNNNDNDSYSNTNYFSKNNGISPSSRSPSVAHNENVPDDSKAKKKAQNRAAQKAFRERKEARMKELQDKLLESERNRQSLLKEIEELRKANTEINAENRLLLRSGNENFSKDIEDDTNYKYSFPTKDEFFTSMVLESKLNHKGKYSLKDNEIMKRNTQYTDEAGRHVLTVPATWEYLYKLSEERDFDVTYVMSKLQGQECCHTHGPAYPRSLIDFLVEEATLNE
Procedure: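 Universal 'all 10-mer' protein binding microarrays (Agilent AMADID 015681) probed with GST-tagged S. cerevisiae TFs (full-length or DBD) made by in vitro transcription/translation (PURExpress), about 100-200 nM. Bound TF was detected with fluorescent anti-GST. Each ungapped 8-mer (which stands for itself and its reverse complement) is scored by the PBM enrichment score (E-score), a modified Wilcoxon-Mann-Whitney statistic from -0.5 to +0.5, computed with the Universal PBM Analysis Suite. Scale: above 0.35 generally sequence-specific binding.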

Point of comparison: ACTAAATA, “PBM E-score” value 0.29. Against it:
- AAACGATA — lower, 0.0765
- CAACGATA — lower, 0.0838
- TAACGATA — lower, 0.261
- GAACTGTA — lower, 0.208
- AATCAGGA — lower, 0.0679
- AATAAAGG — lower, -0.0245
- GATAAATA — lower, 0.233
- TATAAATA — higher, 0.301
- AATAAATA — higher, 0.315
- CATAAATA — lower, 0.197
- AATAAATT — lower, 0.186
- AATAAAGT — lower, 0.262
- AATAAATG — lower, 0.216
- ACTAAATC — lower, 0.198
- CCTAAATA — lower, -0.122
- AATAAAGA — lower, 0.156
- ATACTAGC — lower, 0.0285
- GCCAGTCC — lower, -0.343
- CGATCGGC — lower, 0.00629
- GAGCTAAC — lower, 0.0153
- ACTCGCAC — lower, -0.0984
- AGTCGCAC — lower, -0.233
- AACTTGAT — lower, 0.15
- GGCGGTGA — lower, 0.132
- GAAGACCA — lower, -0.105
- GGGTAAAC — lower, 0.0445
- GGGTAAAA — lower, 0.258
- CGGTAAAA — lower, 0.114
- AGATAAGG — lower, -0.0911
- AATAGAAC — lower, 0.16
- TAACTAAA — lower, 0.165
- TTACTAAA — higher, 0.401
- GCACTAAA — lower, 0.179
- GTACTAAA — lower, 0.21
- TCACTAAA — lower, 0.121
- GAACTAAA — lower, 0.0567
- AAACTAAC — lower, 0.232
- AAACTAAA — lower, 0.261
- ATACTAAA — lower, 0.188
- AAACTAAG — lower, 0.186
- AAACTAAT — lower, 0.272
- ACACTAAA — lower, 0.261
- ATTTCTAG — lower, 0.083
- GGATCCAA — lower, 0.138
- CAGCGACG — lower, -0.0734
- GATTGGAC — lower, 0.0901
- TCCTCTCA — lower, 0.0272
- ACGATCAA — lower, 0.0848
- ACAGAGGA — lower, -0.00698
- GCGGAAAA — lower, 0.245
- ACGGAAAA — lower, 0.107
- AAGAAATT — lower, 0.199
- ACGGAAAC — lower, -0.079
- ACGGAAAG — lower, 0.144
- TCGGAAAA — lower, 0.275
- AAAGAAAG — lower, 0.231
- AAAGAAAT — lower, 0.26
- ACGGAAAT — higher, 0.323
- AAGAAAAA — lower, 0.059
- AAGAAAAT — lower, 0.273
- AAAGAAAA — lower, 0.18
- ACCCTTTA — lower, 0.101
- CGCTGGTC — lower, -0.307
- ACGCTGAA — lower, -0.00885
- CCCATTGA — lower, -0.0177
- GATGCGAA — lower, 0.057
- TCCGGTCA — lower, 0.00023
- AAGTATCA — lower, 0.052
- CCCCACTA — lower, -0.135
- AAGTTGCC — lower, -0.0508
- ACGAAAAA — lower, 0.0676
- ACGAAAAT — lower, 0.257
- ACGAAAAG — lower, 0.153
- GACTCATC — lower, -0.108
- AGCGCTTA — lower, 0.0641
- CGCGCTTA — lower, 0.265
- CGCGCTGA — lower, 0.0303
- ATCGATGC — lower, 0.133
- CATTAAGA — lower, 0.0516
- ATTGTTAC — lower, 0.288
- ATTGTTAG — lower, 0.153
- ATTGTTTA — lower, 0.0804
- GTTGTTTA — lower, 0.273
- CTTGTTAA — lower, 0.022
- CTTGTTAC — lower, 0.0269
- GTTGTTAA — higher, 0.298
- ATTGTTAA — lower, 0.17
- CTTGTTTA — lower, 0.0644
- TTCAAAAA — lower, 0.0865
- ACGTCCTA — lower, 0.00661
- AGCACACT — lower, 0.0288
- GGATCCAC — lower, -0.0381
- AGAAAGAA — lower, 0.0357
- TGAAAGAA — higher, 0.297
- GGAAAGAA — lower, 0.0609
- TGAAAGCA — lower, 0.254
- GGAAAGCA — lower, 0.018
- AGAAAGCA — lower, 0.232
